The results in this text go back to PubChem BioAssay (Tox21).

Records with an inconclusive call do not appear. Activity calls are given as the source filed them. Calls come from the whole dose curve.
% is set by controls: 0 for no effect and ±100 for the full control effect.

Chain of Vitamin D3 receptor (Homo sapiens) (P11473 whole entry, looked up): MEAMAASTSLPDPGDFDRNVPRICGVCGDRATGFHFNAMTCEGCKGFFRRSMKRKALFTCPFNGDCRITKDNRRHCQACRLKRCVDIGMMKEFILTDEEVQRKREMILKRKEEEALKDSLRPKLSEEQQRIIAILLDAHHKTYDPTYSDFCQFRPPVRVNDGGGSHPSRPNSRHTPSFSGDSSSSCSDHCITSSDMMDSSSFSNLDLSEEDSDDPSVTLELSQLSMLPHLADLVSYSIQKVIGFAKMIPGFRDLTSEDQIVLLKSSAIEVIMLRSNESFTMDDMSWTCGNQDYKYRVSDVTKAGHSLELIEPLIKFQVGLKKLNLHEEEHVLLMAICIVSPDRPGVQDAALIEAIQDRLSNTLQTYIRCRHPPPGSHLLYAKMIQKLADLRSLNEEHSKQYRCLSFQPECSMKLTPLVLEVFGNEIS

The target of the assay is Vitamin D3 receptor (Homo sapiens) (UniProt P11473). Kind of assay: qHTS assay to identify small molecule agonists of the vitamin D receptor (VDR) signaling pathway (AID 743222). The note with it: HEK293T VDR-UAS-bla, beta-lactamase FRET ratio, 16 h; series mostly up to 63.5 µM; activation: at the top concentration. An excerpt:
National Center for Advancing Translational Sciences [NCATS]
NIH Chemical Genomics Center [NCGC]
U.S. Environmental Protection Agency [EPA]
National Institutes of Environmental Health Sciences [NIEHS]
National Toxicology Program [NTP]
U.S. Food and Drug Administration [FDA]
The vitamin D receptor (VDR), a member of nuclear hormone receptor superfamily, plays a critical role in calcium homeostasis and bone metabolism. It is also involved in cell differentiation and growth, and thrombogenicity.
Tox21 Assay Protocol Summary:
VDR-bla cells were dispensed at 2,000 cells/6 uL/well into black wall/clear-bottom 1536-well plates using a Multidrop Combi (Thermo Fisher Scientific, Waltham, MA) dispenser. After the assay plates were incubated at a 37C and 5% CO2 for 4 h, 23 nL of compounds dissolved in DMSO, positive controls or DMSO only was transferred to the assay plate by a Pintool station (Kalypsys, San Diego, CA). The plates were incubated at 37C and 5% CO2 for 16 h. After 1 uL of LiveBLAzerTM B/G FRET substrate was added using a Bioraptr Flying Reagent Dispenser (FRD) workstation (Beckman Coulter, Indianapolis, IN, USA), the plates were incubated at room temperature for 2 h, and fluorescence intensity was measured by an Envision plate reader (PerkinElmer, Shelton, CT).
For the compound `C=CC(=O)OCCCCCCCCCC`, the “activation” value was 7.87% (inactive).
In the case of `O=C(O)c1ccc2cc(O)ccc2c1` it was 9.3% (inactive); in that of `C=CCCC`, 0.23% [at 81.1 µM] (inactive); in that of `Cc1c(N=C=O)cccc1N=C=O`, -9.69% [at 81.1 µM] (inactive).
Take `CC(C)=CCC/C(C)=C/C=N/O`: the “activation” value was -6.96% (inactive).
To `Clc1nc2ccccc2nc1Cl` belongs 4.81% [at 81.1 µM] (inactive); to `CO[C@@H]1COCC[C@@H]1N[C@@H]1CC[C@@](C(=O)N2CCc3ncc(C(F)(F)F)cc3C2)(C(C)C)C1`, -8.06% (inactive); to `O=C(N[C@@H](Cc1ccccc1)[C@@H](O)C(=O)N1C[C@@H](O)[C@@H](O)C1)c1cc2cc(Cl)ccc2[nH]1`, -16.6% (inactive).
Consider `Cc1cccc(C)c1NC(=O)CN1CCCC1`, for which the “activation” value was 6.12% (inactive).
Turning to `CC(C)(C)NCC(O)COc1ccc(NC(=O)NC2CCCCC2)cc1` (stereo not given), the “activation” value was 3.86% (inactive).
In the case of `O=C(OCCN1CCOCC1)c1cccnc1Nc1cccc(C(F)(F)F)c1`, the “activation” value was 1.51% (inactive).
In the case of `Cc1cc(C)n(CO)n1` it was 4.51% (inactive); in that of `OCCc1ccncc1`, -6.12% (inactive); in that of `CC(=O)S[C@H](C(=O)N[C@H]1Cc2ccccc2[C@H]2CCC[C@@H](C(=O)O)N2C1=O)C(C)C`, 1.86% (inactive).
To `CC(=O)Nc1cccc(N)c1` belongs 3.42% [at 81.1 µM] (inactive); to `CCOc1ccccc1O`, 5.57% (inactive); to `CCCCCCC/C=C/C=O`, -5.77% (inactive).
With `CC(C)NC(=O)c1ccccc1N`, the “activation” value was 4.02% (inactive).
Consider `CC(COc1ccccc1)NC(C)C(O)c1ccc(O)cc1` (stereo not given), for which the “activation” value was -7.62% (inactive).
With `O=C(O)COCC(=O)O`, the “activation” value is 7.19% [at 81.1 µM] (inactive).
For `C=C(C)C(=O)OCCCCCCCCCCOC(=O)C(=C)C`, the “activation” value is -3.05% (inactive).
For `O=C(O)c1cc(C(=O)O)cc([N+](=O)[O-])c1`, the “activation” value was 1.84% (inactive).
Regarding `O=C(O)c1ccccc1-n1cc(C(=O)O)c(=O)c2cc(Nc3c(F)cc(F)cc3Cl)c(Cl)cc21`, the “activation” value is -16.6% (inactive).
For `Cc1cc(C)c(C)c(O)c1`, the “activation” value is 1.71% (inactive).
Consider `CCCN(C1CCN(C(=O)C2CCNCC2)CC1)[C@@H]1CCc2ccc(OC)cc2C1`, for which the “activation” value is -7.33% (inactive).
`N#Cc1ccc(CC(=O)c2cccc(C(F)(F)F)c2)cc1`: the “activation” value is 0.0826% (inactive).
In the case of `COc1ccnc2c1CCCCC2S(=O)c1nc2ccccc2[nH]1` (stereo not given) it was -15.8% (inactive); in that of `CCCCCC1CCC(=O)O1` (stereo not given), 4.9% (inactive); in that of `C[C@H](CN1CCCC1)C(=O)c1ccc(C(F)(F)F)cc1`, -3.64% (inactive).
On to `CCc1ccc(C(=O)C(C)CN2CCCCC2)cc1` (stereo not given), for which the “activation” value was 7.02% (inactive).
In the case of `Cc1cc(N)n(-c2ccccc2)n1` it was -8.89% (inactive).
In the case of `CCC1=C(C)CN(C(=O)NCCc2ccc(S(=O)(=O)NC(=O)NC3CCC(C)CC3)cc2)C1=O` (stereo not given) it was 0.487% (inactive); in that of `CC1(C)CC(O)CC(C)(C)N1[O]`, 1.97% (inactive).
In the case of `CCCCCCCCCCCCCCCCN` it was 1.15% (inactive); in that of `CCC(C(=O)O)c1ccc(N2Cc3ccccc3C2=O)cc1` (stereo not given), -15.2% (inactive); in that of `Cc1c(Cl)cccc1[N+](=O)[O-]`, 6.4% (inactive).
For `Nc1nc(Cl)nc2c1ncn2[C@H]1C[C@H](O)[C@@H](CO)O1`, the “activation” value was -0.994% (inactive).
Consider `CC1(C)C(=O)NC(=O)N1CO`, for which the “activation” value was 1.3% (inactive).
Consider `Sc1nc(S)nc(S)n1`, for which the “activation” value was 6.52% (inactive).
In the case of `C[C@H](N)C(=O)N[C@@H](C)C(=O)NC1[C@H]2CN(c3nc4c(cc3F)c(=O)c(C(=O)O)cn4-c3ccc(F)cc3F)C[C@@H]12` (stereo not given in full) it was 0.934% (inactive).
